According to PubChem BioAssay (Tox21):
Records with an inconclusive call do not appear. Activity calls are given as the source filed them. Calls come from the whole dose curve; as a rule, active = well fitted curve in the direction sought with a large enough effect in the repeat runs; inconclusive = weak or mixed curves; inactive = no such curve, though single readings can be large; an effect the other way counts as inactive or inconclusive.

Assays:
[1] = A CellTox Green Cytotoxicity Assay to monitor cytotoxicity in HEK293 cells - 32 hour (AID 1224881); note: nearly all actives have a fitted effect of over 40% in size
Summary of the method: (§1)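 Tox21 screen in HEK293: membrane-impermeant cyanine dye fluoresces on binding dead-cell DNA; compound pinned 5 h post-seeding, plates held at 37 C, signal read repeatedly through 40 h.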

[2] = A CellTox Green Cytotoxicity Assay to monitor cytotoxicity in HepG2 cells - 0 hour (AID 1224882); note: nearly all actives have a fitted effect of over 35% in size
Summary of the method: (§2)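 Measurements at 0, 8, 16, 24, 32 and 40 h of treatment captured CellTox Green fluorescence in HepG2 cells that had been co-plated with reagent and preincubated 5 h at 37 C/5% CO2.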

[3] = A CellTox Green Cytotoxicity Assay to monitor cytotoxicity in HepG2 cells - 32 hour (AID 1224883); note: nearly all actives have a fitted effect of over 50% in size
Summary of the method: as §2

[4] = A CellTox Green Cytotoxicity Assay to monitor cytotoxicity in HEK293 cells - 8 hour (AID 1224884); note: nearly all actives have a fitted effect of over 35% in size
Summary of the method: as §1

[5] = qHTS RealTime-Glo MT Cell Viability Assay in HepG2 cells - 16 hour (AID 1224885); note: nearly all actives have a fitted effect of over 50% in size
Summary of the method: (§3)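 Cells + NanoLuc/prosubstrate dispensed (600 cells/well) → 5 h at 37 C/5% CO2 → compounds in DMSO transferred → 40 h incubation at 37 C, luminescence read at 0, 8, 16, 24, 32, 40 h.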

[6] = qHTS RealTime-Glo MT Cell Viability Assay in HEK293 cells - 24 hour (AID 1224886); note: top concentration of the series differs between compounds; nearly all actives have a fitted effect of over 50% in size
Summary of the method: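 Tox21 10K qHTS, HEK293, 600 cells/well, RealTime-Glo reagent co-dispensed with cells; 5 h preincubation, compound by pintool, 37 C, luminescence at 0–40 h.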

[7] = qHTS RealTime-Glo MT Cell Viability Assay in HEK293 cells - 8 hour (AID 1224887); note: top concentration of the series differs between compounds; nearly all actives have a fitted effect of over 50% in size
Summary of the method: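 HEK293 + NanoLuc + prosubstrate, 600 cells/well; 5 h, 37 C/5% CO2; compound 23 nL in DMSO by pintool; 37 C; luminescence read at 0, 8, 16, 24, 32 and 40 h time points.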

[8] = A CellTox Green Cytotoxicity Assay to monitor cytotoxicity in HEK293 cells - 16 hour (AID 1224888); note: nearly all actives have a fitted effect of over 35% in size
Summary of the method: as §1

[9] = qHTS RealTime-Glo MT Cell Viability Assay in HepG2 cells - 0 hour (AID 1224889); note: nearly all actives have a fitted effect of over 50% in size
Summary of the method: as §3

[10] = A CellTox Green Cytotoxicity Assay to monitor cytotoxicity in HepG2 cells - 8 hour (AID 1224890); note: nearly all actives have a fitted effect of over 45% in size
Summary of the method: as §2
% is set by controls: 0 for no effect and ±100 for the full control effect.

Nc1ccc(S(=O)(=O)NCc2ccccc2)cc1
inactive: Potency [1] | Potency [2] | Potency [3] | Potency [4] | Potency [5] | Potency [6] | Potency [7] | Potency [8] | Potency [9] | Potency [10]

COc1ccc(CCN(C)CCCN2CCc3cc(OC)c(OC)cc3CC2=O)cc1OC
inactive: Potency [1] | Potency [2] | Potency [3] | Potency [4] | Potency [5] | Potency [6] | Potency [7] | Potency [8] | Potency [9] | Potency [10]

C=CC(=O)NC(C)C
inactive: Potency [1] | Potency [2] | Potency [3] | Potency [4] | Potency [5] | Potency [6] | Potency [7] | Potency [8] | Potency [9] | Potency [10]

Cc1ccccc1S(N)(=O)=O
inactive: Potency [1] | Potency [2] | Potency [3] | Potency [4] | Potency [5] | Potency [6] | Potency [7] | Potency [8] | Potency [9] | Potency [10]

COC1CCC=CO1 (stereo unspecified)
inactive: Potency [1] | Potency [2] | Potency [3] | Potency [4] | Potency [5] | Potency [6] | Potency [7] | Potency [8] | Potency [9] | Potency [10]

SCCc1cnccn1
inactive: Potency [1] | Potency [2] | Potency [3] | Potency [4] | Potency [5] | Potency [6] | Potency [7] | Potency [8] | Potency [9] | Potency [10]

O=C(Nc1ccc(C(=O)O)c(O)c1)c1ccccc1
inactive: Potency [1] | Potency [2] | Potency [3] | Potency [4] | Potency [5] | Potency [6] | Potency [7] | Potency [8] | Potency [9] | Potency [10]

COC(C)(C)OC
inactive: Potency [1] | Potency [2] | Potency [3] | Potency [4] | Potency [5] | Potency [6] | Potency [7] | Potency [8] | Potency [9] | Potency [10]

C[C@@H]1C[C@H]2[C@@H]3CCC4=CC(=O)C=C[C@]4(C)[C@@]3(F)[C@@H](O)C[C@]2(C)[C@@]1(O)C(=O)COP(=O)(O)O
inactive: Potency [1] | Potency [2] | Potency [3] | Potency [4] | Potency [5] | Potency [6] | Potency [7] | Potency [8] | Potency [10]

COC(=O)CC(C(C)=O)C(=O)OC (stereo unspecified)
inactive: Potency [1] | Potency [2] | Potency [3] | Potency [4] | Potency [5] | Potency [6] | Potency [7] | Potency [8] | Potency [9] | Potency [10]

CCN(Cc1cccc(S(=O)(=O)O)c1)c1ccc(C(=C2C=CC(=[N+](CC)Cc3cccc(S(=O)(=O)O)c3)C=C2)c2ccc(O)cc2S(=O)(=O)[O-])cc1
inactive: Potency [1] | Potency [2] | Potency [3] | Potency [4] | Potency [5] | Potency [6] | Potency [7] | Potency [8] | Potency [9] | Potency [10]

CCCOC(=O)c1c(Cl)c(Cl)c(Cl)c(Cl)c1C(=O)OCCC
inactive: Potency [1] | Potency [2] | Potency [3] | Potency [4] | Potency [5] | Potency [6] | Potency [7] | Potency [8] | Potency [9] | Potency [10]

BrC(Br)C(Br)Br
inactive: Potency [1] | Potency [2] | Potency [3] | Potency [4] | Potency [5] | Potency [6] | Potency [7] | Potency [8] | Potency [9] | Potency [10]

COc1ccc(C2C(=O)c3ccccc3C2=O)cc1
inactive: Potency [1] | Potency [2] | Potency [3] | Potency [4] | Potency [5] | Potency [6] | Potency [7] | Potency [8] | Potency [9] | Potency [10]

CC[C@H]1OC(=O)[C@H](C)[C@@H](O[C@H]2C[C@@](C)(OC)[C@@H](O)[C@H](C)O2)[C@H](C)[C@@H](O[C@@H]2O[C@H](C)C[C@H](N(C)C)[C@H]2O)[C@](C)(O)C[C@@H](C)/C(=N\OCOCCOC)[C@H](C)[C@@H](O)[C@]1(C)O
inactive: Potency [1] | Potency [2] | Potency [3] | Potency [4] | Potency [5] | Potency [6] | Potency [7] | Potency [8] | Potency [9] | Potency [10]

CCCCCCCC/C=C/C(=O)O
inactive: Potency [1] | Potency [2] | Potency [3] | Potency [4] | Potency [5] | Potency [6] | Potency [7] | Potency [8] | Potency [9] | Potency [10]

CC(C)(C)S
inactive: Potency [1] | Potency [2] | Potency [3] | Potency [4] | Potency [5] | Potency [6] | Potency [7] | Potency [8] | Potency [9] | Potency [10]

CC1=CC[C@@H]2C[C@H]1C2(C)C
inactive: cytotoxicity increase [1] 1.12% [at 15.8 µM] | cytotoxicity [2] -3.74% [at 15.8 µM] | cytotoxicity increase [3] -9% [at 15.8 µM] | cytotoxicity increase [4] 0.245% [at 15.8 µM] | activity change, negative = cytotoxic [5] 1.14% [at 15.8 µM] | activity change, negative = cytotoxicity [6] 1.87% [at 15.8 µM] | activity change, negative = cytotoxicity [7] -0.368% [at 15.8 µM] | activity change [8] 1.29% [at 15.8 µM, stronger effect = higher value] | activity change, negative = cytotoxicity [9] -1.11% [at 15.8 µM] | cytotoxicity increase [10] -9.84% [at 15.8 µM]

CC1CCc2nccnc21 (stereo unspecified)
inactive: Potency [1] | Potency [2] | Potency [3] | Potency [4] | Potency [5] | Potency [6] | Potency [7] | Potency [8] | Potency [10]

[Cl][Nd]([Cl])[Cl]
inactive: Potency [1] | Potency [2] | Potency [3] | Potency [4] | Potency [5] | Potency [6] | Potency [7] | Potency [8] | Potency [9] | Potency [10]

CC(C)N=C=NC(C)C
inactive: Potency [1] | Potency [2] | Potency [3] | Potency [5] | Potency [6] | Potency [7] | Potency [8] | Potency [9]

Cc1ccc2c(c1[N+](=O)[O-])C(=O)c1ccccc1C2=O
inactive: Potency [1] | Potency [2] | Potency [3] | Potency [4] | Potency [5] | Potency [7] | Potency [8] | Potency [9] | Potency [10]

O=C(O)CNC(=O)c1ccccc1I
inactive: Potency [1] | Potency [2] | Potency [3] | Potency [5] | Potency [6] | Potency [7] | Potency [8] | Potency [9]

O=C(O)c1cc(Cl)cc(Cl)c1O
inactive: Potency [1] | Potency [2] | Potency [3] | Potency [5] | Potency [6] | Potency [7] | Potency [8] | Potency [9] | Potency [10]

C=CC(=O)O
inactive: Potency [1] | Potency [2] | Potency [3] | Potency [5] | Potency [6] | Potency [7] | Potency [8] | Potency [9] | Potency [10]
